Test results taken from the supplement of paper PMC7156485.
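Note: TDF is a line of transformed human dermal fibroblasts of mesenchymal origin.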

Each compound was assayed on TDF (assay: H1.0 immunofluorescence intensity relative to DMSO (% of DMSO); higher = stronger H1.0 induction, active = 120 or more). Settings: concentration: 10 µM; 24 h.
Method in brief: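 Cells were seeded at 800 per well in 384-well plates with RPMI containing 10% FBS; both HCC1569 and TDF lines were used. Compounds were added at 10 µM for 24 h at 37 °C, in triplicate, before fixation in 3.7% formaldehyde and staining with a rabbit anti-H1.0 antibody, an AlexaFluor 647 secondary and DAPI. H1.0 nuclear intensity or cell number is reported as percent of the plate control using the median of replicates, and HCC1569 values were smoothed for positional effects.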
`COc1ccccc1N1CCN(CCCNc2cc(=O)n(C)c(=O)n2C)CC1.Cl` [Urapidil hydrochloride] was tested, and the H1.0 immunofluorescence intensity was 92.7 (inactive).
In the case of `CN[C@H](CC(=O)O)C(=O)O` [N-Methyl-D-aspartic acid], the H1.0 immunofluorescence intensity is reported as 85.2 (inactive).
In the case of `CN(C)C(=O)COC(=O)Cc1ccc(OC(=O)c2ccc(N=C(N)N)cc2)cc1.CS(=O)(=O)O`, the H1.0 immunofluorescence intensity is reported as 91.2 (inactive).
`Nc1nc(Cl)nc2c1ncn2C1OC(CO)C(O)C1F` (stereo not given) [Clofarabine] was tested, and the H1.0 immunofluorescence intensity was 119 (inactive).
In the case of `O=C1NC(=O)C(c2cn(CCCn3ccnc3)c3ccccc23)=C1Nc1ccccc1` [PKCb Inhibitor], the H1.0 immunofluorescence intensity is reported as 87.7 (inactive).
`Cc1cc(C2CCCCC2)n(O)c(=O)c1.NCCO` [Ciclopirox ethanolamine] was tested, and the H1.0 immunofluorescence intensity was 93.2 (inactive).
In the case of `COc1ccc(CC(N)C(=O)NC2C(CO)OC(n3cnc4c(N(C)C)ncnc43)C2O)cc1` (stereo not given) [Puromycin], the H1.0 immunofluorescence intensity is reported as 94 (inactive).
With `CN(C)c1cc2c(Nc3ccc4c(cnn4Cc4ccccc4)c3)ncnc2cn1` the H1.0 immunofluorescence intensity was 113 (inactive).
In the case of `CCCC[C@@H](C=O)NC(=O)[C@H](CC(C)C)NC(=O)[C@H](CC(C)C)NC(C)=O`, the H1.0 immunofluorescence intensity is reported as 160 (active).
In the case of `CCC(NC(C)C)C(O)c1ccc(O)c2[nH]c(=O)ccc12.Cl` (stereo not given) [Procaterol.HCl], the H1.0 immunofluorescence intensity is reported as 83.2 (inactive).
For `CC(C=CC=C(C)C=CC1=C(C)CCCC1(C)C)=CC=CC=C(C)C=CC=C(C)C=CC1=C(C)CCCC1(C)C`, the H1.0 immunofluorescence intensity was 101 (inactive).
With `Cl.Cl.OCCN1CCN(CCC=C2c3ccccc3Sc3ccc(C(F)(F)F)cc32)CC1` [cis-(Z)-Flupenthixol dihydrochloride] the H1.0 immunofluorescence intensity was 102 (inactive).
With `CC(C)(O)CCC(O)C(C)(O)C1CCC2(O)C3=CC(=O)C4CC(O)C(O)CC4(C)C3CCC12C` (stereo not given) the H1.0 immunofluorescence intensity was 102 (inactive).
In the case of `CCCCCCC=CCCCCCCCCC(=O)O` [10(Z)-Heptadecenoic acid], the H1.0 immunofluorescence intensity is reported as 101 (inactive).
With `Cl.NCCCC(N)(C(=O)O)C(F)F` (racemic) [DL-alpha-Difluoromethylornithine hydrochloride] the H1.0 immunofluorescence intensity was 94.3 (inactive).
`Oc1cc(O)cc(/C=C/c2ccc(Br)cc2)c1` [5-[(E)-2-(4-bromophenyl)ethenyl]-1,3-benzenediol] was tested, and the H1.0 immunofluorescence intensity was 95.4 (inactive).
For `CCCCCC=CCC=CCC=CC=CC(O)CCCC(=O)O` (stereo not given), the H1.0 immunofluorescence intensity was 104 (inactive).
In the case of `Br.Oc1ccc(C2CNCCc3c2cc(O)c(O)c3Cl)cc1` (stereo not given) [Fenoldopam bromide], the H1.0 immunofluorescence intensity is reported as 86.4 (inactive).
In the case of `O=C(O)[C@H]1C[C@H](C(=O)O)N1` (relative stereo) [trans-Azetidine-2,4-dicarboxylic acid], the H1.0 immunofluorescence intensity is reported as 91.5 (inactive).
In the case of `O=C(Nc1ccc(Cl)cc1)Nc1cccc(-c2cccc(N3CCCC3)n2)c1`, the H1.0 immunofluorescence intensity is reported as 98.6 (inactive).
With `Cl.NC1(C(=O)O)CC1` [1-Aminocyclopropanecarboxylic acid hydrochloride] the H1.0 immunofluorescence intensity was 96.5 (inactive).
`CCC(=C(c1ccccc1)c1ccc(OCCN(C)C)cc1)c1ccccc1` [Tamoxifen] was tested, and the H1.0 immunofluorescence intensity was 97.7 (inactive).
For `COc1cc2ncnc(Nc3ccc(F)c(Cl)c3)c2cc1OCCCN1CCOCC1`, the H1.0 immunofluorescence intensity was 105 (inactive).
In the case of `COc1c(O)cc(O)c2c(=O)cc(-c3ccccc3)oc12` [Wogonin], the H1.0 immunofluorescence intensity is reported as 91.2 (inactive).
In the case of `COc1cc2nc(N(C)CCCNC(=O)C3CCCO3)nc(N)c2cc1OC` (stereo not given) [Alfuzosin], the H1.0 immunofluorescence intensity is reported as 97.7 (inactive).
With `NCCCC(O)(P(=O)([O-])O)P(=O)(O)O` [Alendronate] the H1.0 immunofluorescence intensity was 94.3 (inactive).
For `CC1(C)CCCC(C)(C2CCC3(C)C2C(O)CC2C4(C)CCC(O)C(C)(C)C4C(O)CC23C)O1` (stereo not given) [Panaxatriol], the H1.0 immunofluorescence intensity was 94.8 (inactive).
With `c1ccc(C(OC2CCN(CCCc3nn[nH]n3)CC2)c2ccccc2)cc1` [4-(benzhydryloxy)-1-[3-(1H-tetraazol-5-yl)propyl]piperidine] the H1.0 immunofluorescence intensity was 92.8 (inactive).
For `Cl.N=c1c[n+](N2CCOCC2)[n-]o1` [3-Morpholinosydnonimine hydrochloride], the H1.0 immunofluorescence intensity was 94.1 (inactive).
For `CN(C)CCC(CSc1ccccc1)Nc1ccc(S(=O)(=O)NC(=O)c2ccc(N3CCN(Cc4ccccc4-c4ccc(Cl)cc4)CC3)cc2)cc1[N+](=O)[O-]` (stereo not given), the H1.0 immunofluorescence intensity was 110 (inactive).
With `CNCCC(Oc1ccccc1C)c1ccccc1` (stereo not given) [Tomoxetine] the H1.0 immunofluorescence intensity was 103 (inactive).
With `CC[C@H](C)C(=O)O[C@H]1C[C@H](O)C=C2C=C[C@H](C)[C@H](CC[C@@H](O)C[C@@H](O)CC(=O)[O-])[C@H]21.[Na+]` the H1.0 immunofluorescence intensity was 95.9 (inactive).
With `Clc1ccc(COC(Cn2ccnc2)c2ccc(Cl)cc2Cl)c(Cl)c1` (stereo not given) [Miconazole] the H1.0 immunofluorescence intensity was 101 (inactive).
With `CC1=CC(=O)C2=C(C)CCC3C(C)C(=O)OC3C12` (stereo not given) [Leucomisine] the H1.0 immunofluorescence intensity was 96.5 (inactive).
In the case of `Cl.Oc1ccc(C2CNCCc3c2cc(O)c(O)c3Cl)cc1` (stereo not given) [Fenoldopam.HCl], the H1.0 immunofluorescence intensity is reported as 97 (inactive).
For `CC(=O)c1ccc(N2CCOCC2)cc1O` [DNA-PK Inhibitor III], the H1.0 immunofluorescence intensity was 93.9 (inactive).
With `CC1=C(C(=O)O)N2C(=O)C(NC(=O)C(N)C3=CCC=CC3)C2SC1` (stereo not given) [Cephradine] the H1.0 immunofluorescence intensity was 93.5 (inactive).
With `C=C(CC)C(=O)c1ccc(OCC(=O)O)c(Cl)c1Cl` [Ethacrynic Acid] the H1.0 immunofluorescence intensity was 95.9 (inactive).
In the case of `CC(C)(S)[C@H](N)C(=O)O` [L-Penicillamine], the H1.0 immunofluorescence intensity is reported as 98.5 (inactive).
With `CC(C=CC1=C(C)CCCC1(C)C)=CC=CC(C)=CC(=O)O` [Retinoic acid] the H1.0 immunofluorescence intensity was 95.8 (inactive).
